Screen size: about 220,000 compounds; about 910 (0.41%) were called active.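 Rule for the calls: active = primary inhibition above the hit cutoff, then over 50% inhibition at one or more dose response concentrations (cut at about 23% in these data, passing the limit was not always enough); inconclusive = conflicting primary data, or primary hits not chosen for dose response; inactive = low primary inhibition, or under 50% at every dose.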 The full list was thinned out, with actives kept by preference. Potency and affinity values are given separately.
Each molecule was assayed against Aminopeptidase N (Plasmodium falciparum (isolate 3D7)) (UniProt O96935) (assay: P. falciparum M1AAP inhibitors, biochemical, fluorogenic H-Leu-NHMec substrate, 1536-well (AID 1445;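 note: plate controls were DMSO full reaction for no effect and no enzyme background for full effect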)). Conditions: recombinant M1AAP, H-Leu-NHMec fluorogenic kinetic assay; at 30 µM, stronger effect = higher value unless noted.
Sequence of Aminopeptidase N (Plasmodium falciparum (isolate 3D7)) (O96935 whole entry, looked up): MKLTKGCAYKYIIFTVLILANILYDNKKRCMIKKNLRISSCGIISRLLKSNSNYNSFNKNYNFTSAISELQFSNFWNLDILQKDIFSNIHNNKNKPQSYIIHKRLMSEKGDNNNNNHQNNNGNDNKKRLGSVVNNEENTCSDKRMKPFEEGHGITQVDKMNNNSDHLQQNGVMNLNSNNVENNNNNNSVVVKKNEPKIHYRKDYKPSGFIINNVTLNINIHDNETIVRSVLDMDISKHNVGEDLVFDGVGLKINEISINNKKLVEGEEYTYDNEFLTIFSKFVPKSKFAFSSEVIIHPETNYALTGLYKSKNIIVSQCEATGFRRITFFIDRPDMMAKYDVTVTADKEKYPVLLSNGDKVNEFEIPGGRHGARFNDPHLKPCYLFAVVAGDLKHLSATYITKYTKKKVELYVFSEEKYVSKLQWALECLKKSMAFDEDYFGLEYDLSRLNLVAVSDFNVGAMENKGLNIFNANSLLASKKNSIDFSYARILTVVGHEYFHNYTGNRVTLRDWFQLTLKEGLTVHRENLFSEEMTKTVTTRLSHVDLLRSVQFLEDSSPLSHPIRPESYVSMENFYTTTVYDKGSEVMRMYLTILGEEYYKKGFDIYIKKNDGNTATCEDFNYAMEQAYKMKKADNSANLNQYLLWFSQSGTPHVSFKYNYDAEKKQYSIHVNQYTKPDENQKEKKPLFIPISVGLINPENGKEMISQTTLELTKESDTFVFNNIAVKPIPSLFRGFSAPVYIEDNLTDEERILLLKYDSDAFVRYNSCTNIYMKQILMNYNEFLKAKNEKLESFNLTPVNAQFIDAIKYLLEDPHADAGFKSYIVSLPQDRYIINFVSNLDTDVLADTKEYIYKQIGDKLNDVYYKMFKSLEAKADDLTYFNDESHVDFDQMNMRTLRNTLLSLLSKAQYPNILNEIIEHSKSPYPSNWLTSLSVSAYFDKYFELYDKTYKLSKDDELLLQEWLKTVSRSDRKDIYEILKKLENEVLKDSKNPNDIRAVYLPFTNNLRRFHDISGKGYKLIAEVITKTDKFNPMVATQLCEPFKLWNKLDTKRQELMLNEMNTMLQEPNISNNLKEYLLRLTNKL

inhibition, inactive:
CC1=NN(c2ccccc2)C(=O)C1C(=O)c1ccccc1 (stereo not drawn) 14.1%, CC(C)C(=O)Nc1cccc(-c2nc3ccccc3o2)c1 1.29%, CCn1c(O)c(/C=N/N=C2CCCCC2)c2cc(C3=NNC(=O)CC3)ccc21 4.81%, O=S(=O)(Nc1nc2ccccc2[nH]1)c1ccccc1 1.84%, CCOC(=O)C1=C(C)N(c2ccc(OC)cc2)C(=O)/C1=C\c1ccc(O)c(OCC)c1 4.43%, CCOC(=O)CNNC(=O)Nc1ccc(Cl)c(Cl)c1 -5.41%, Cc1ccccc1NC(=O)N1CCc2ccccc2C1 1.94%, CCOc1cc(C2C3=C(CC(C)(C)CC3=O)OC3=C2C(=O)CC(C)(C)C3)cc([N+](=O)[O-])c1O 14.2%, O=C(/C=C\Nc1ccc2c(c1)OCO2)c1ccc(Cl)s1 3.02%, C=CCn1c(COc2ccc(Cl)cc2)nnc1SCC(=O)N/N=C/c1ccccc1 0.22%, CCCCCOC(=O)C1C2C=CC3(CN(c4ccccc4C)C(=O)C13)O2 (stereo not drawn) 5.27%, COc1cc(/C=C/C(=O)O)cc(S(=O)(=O)Nc2cccc(SC)c2)c1OC 9.82%, O=C(N/N=C\c1ccc(O)c([N+](=O)[O-])c1)C1COc2ccccc2O1 (stereo not drawn) 21.5%, COC(=O)c1ccccc1NC(=O)Cn1cnc2ccc(S(=O)(=O)N3CCC(C)CC3)cc2c1=O 20.3%, CC1CCCC(C)N1NC(=S)Nc1ccc(OC(F)F)cc1 (stereo not drawn) 3.89%, COc1cc(/C=N/NC(=O)c2cccnc2)ccc1OCC(=O)Nc1c(C)cc(C)cc1C 5.36%, Cc1nc(COC(=O)c2ccc(CO)cc2)cs1 4.37%, CCC(=O)N(C)CCc1cc2c(c(OC)c1/C=N/NC(=O)c1ccccc1O)OCO2 -6.1%, COC(=O)c1ccccc1NC(=O)CNC(=O)c1ccco1 7.08%, Cc1cc2nc(N=C(N)N)nc(C)c2cc1C 9.31%, COC1=C(Nc2ccccc2OC)C(=O)c2ccccc2C1=O 7.8%, Cc1ccccc1Cn1ccc(NC(=O)c2onc(C)c2Cl)n1 2.73%, Cc1ccc2[nH]c(=O)c(CN(CC3COCCO3)C(=O)Nc3ccccc3C)cc2c1 (stereo not drawn) 13.8%, CC(C)C[C@H](NC(=O)c1nc[nH]c1C(=O)NC1CCN(C(=O)OC(C)(C)C)CC1)C(=O)OCc1ccccc1 -9.66%, O=C(O)CCc1ccc(-c2ccccc2)n1NC(=O)c1cccs1 6.72%, CCOc1ccc(OCCCC(=O)NC2=NCCS2)cc1 -1.08%, O=C(NCc1cccs1)C(Cc1ccccc1)NS(=O)(=O)c1cccs1 (stereo not drawn) 13.3%, Cc1ccc(CNC(=O)C2CCCN(S(=O)(=O)c3cnc[nH]3)C2)cc1 (stereo not drawn) -2.21%, O=C(Cn1nc(Cl)nc1Cl)Nc1ccccc1 0.91%, Cn1nc(C(F)(F)F)c2cc(C(=O)Nc3ccc(F)c(Cl)c3)sc21 8.67%, O=C(NCCc1ccccc1)C1CCN(C(=O)c2sccc2-n2cccc2)CC1 5.4%, Cc1cc2oc(=O)c3c(c2cc1OCc1nn[nH]n1)CCCC3 10.1%, COc1ccc(NS(=O)(=O)c2cccs2)c(OC)c1 5.44%, COc1ccc(NC(=O)Cn2nnc(C(=O)NCCc3ccc(OC)c(OC)c3)c2N)c(OC)c1 0.32%, CCOC(=O)c1ccc(N2C(=O)C(O)=C(C(C)=O)C2c2ccc(O)c(OC)c2)cc1 (stereo not drawn) 11%, O=C(CSc1ncn[nH]1)Nc1ccccc1-c1ccccc1 -4.4%, C/C(CC(=O)Nc1ccccc1)=N\NC(=O)COc1ccc(C)cc1Br 2.81%, O=[N+]([O-])c1ccc(S(=O)(=O)Nc2nc3ccccc3nc2Nc2ccccc2)cc1 2.42%, COC(=O)c1ccccc1NC(=O)CSc1nc2cccnc2n1C -3.92%, CCN(C1=NS(=O)(=O)c2ccccc21)N(CC)S(=O)(=O)c1ccc(C)cc1 -4.7%, Cc1ccccc1OCC(=O)Nc1ccc2oc(=O)ccc2c1 16.6%, O=C(N/N=C/c1ccc(-c2cccc([N+](=O)[O-])c2)o1)c1ccccc1O -18.1%, Cc1ccccc1OCC(=O)NNC(=O)Nc1ccccc1 11.5%, Cc1cc(NS(=O)(=O)c2ccccc2)c([N+](=O)[O-])cc1C 14%, O=C(N/N=C/c1ccco1)c1ccn[nH]1 7.66%, COc1ccc(/C=N/N=C2/NC(=O)C(CC(=O)NC(C)C)S2)cc1 (stereo not drawn) 10.2%, CCOC(=O)N1CCN(C(=O)c2cnn3ccccc23)CC1 10.3%, Oc1c(Cl)cc(Cl)cc1C=Nc1ccc(Br)cc1 12.1%, CC[C@@H]1CC=C[C@H]2[C@H]1C(=O)N(Cc1ccccc1)[C@H]2c1ccc(OC)c(Cl)c1 4.5%, CCC(C)Nc1nc(OC(C(F)(F)F)C(F)(F)F)nc(OC(C(F)(F)F)C(F)(F)F)n1 (stereo not drawn) 9.34%, COc1cc(OC)c(NC(C)C(=O)N2CCCC2)cc1Cl (stereo not drawn) 11.4%, O=C(NCc1ccncc1)C1CCN(S(=O)(=O)Cc2ccccc2)CC1 22.4%, O=C(O)c1ccc(N/N=C/c2ccc(-c3cccc(Cl)c3)o2)cc1 13.1%, Cc1cc(NC(=O)c2cncc(Br)c2)n(-c2ccccn2)n1 1.7%, CCOC(=O)C1CCCN(CC(=O)c2c[nH]c3ccc(C)cc23)C1 (stereo not drawn) 5.27%, CC(=O)NCc1cc(-c2nn(C)c(=O)c3ccccc23)ccc1C 12.1%, O=C(OC1CCOC1=O)c1ccc(Cl)c(S(=O)(=O)N2CCCCC2)c1 (stereo not drawn) 1.33%, COCCNC(=O)c1cc2c(=O)n3cccc(C)c3nc2n(Cc2ccncc2)c1=N 30.2%, Cc1ccc(CCNC(=O)c2cc(C)nn2-c2ccccc2)cc1 0.72%, CCCC(=O)Nc1c(-c2cccs2)c(=O)c2ccccc2n1CC 3.31%, OC1CCN(c2ncnc3c2nnn3Cc2c(F)cccc2Cl)CC1 -1.3%, CNCc1ccccc1Sc1ccc(OC)cc1 -3.58%, C=CCn1c(CNC(=O)c2ccccc2F)nnc1SCc1nc2ccccc2c(=O)[nH]1 7.18%

From PubChem BioAssay AID1445 (SRMLSC, 2008)
